This passage reports activation, Potency and viability results from PubChem BioAssay (NCATS).

Assay [1] has as its target Cellular tumor antigen p53 (Homo sapiens) (UniProt P04637). Description: Primary qHTS for small molecule compounds that upregulate eGFP-tagged delta133p53alpha (in N-terminal) cells. (AID 2060322).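 Also: cells pre-induced with doxycycline then dosed without doxycycline; series mostly up to about 56 µM; 0% = DMSO vehicle and 100% = reference activator; nearly all actives have a fitted effect of over 75% in size.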 The settings on record: NCI-H358 eGFP-delta133p53alpha fluorescence, 24 h; activation: active compounds read high. In outline:
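NCI-H358 cells pre-induced 24 h with 10 ng/ml doxycycline for eGFP-delta133p53alpha, plated dox-free and exposed 24 h at 37C to titrated compounds. Fixed, Hoechst-stained; gated GFP peak intensity by laser scanning cytometry, normalized to DMSO (0%) and 57.5 uM 5-azacytidine (100%).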
(qHTS replaces the single test concentration by a dilution series.)

The target is the same in assay [2]. Description: Primary qHTS for small molecule compounds that upregulate eGFP-tagged delta133p53alpha (in C-terminal) cells. (AID 2060324). Also: potency is read from the fitted curve at half-maximal effect. In outline: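 Concentration-response screen: compounds titrated onto pre-induced NCI-H358 D133p53a-eGFP cells, incubated one day, fixed with 3.5% PFA. Per-cell GFP peak intensity was gated, then normalized against intraplate controls.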

Assay [3] concerns the target Aldehyde dehydrogenase, mitochondrial (Homo sapiens) (UniProt P05091). As to the kind of experiment: qHTS for Inhibitors of the Aldehyde Dehydrogenase Family (ALDH2) Validation screens (AID 2061302; active = well fitted inhibition curve with a large enough effect; title and protocol of this record describe different tests; also: potency is read from the fitted curve at half-maximal effect).
Assay [4] concerns the target Retinaldehyde dehydrogenase 3 (Homo sapiens) (UniProt P47895). Description: qHTS for Inhibitors of the Aldehyde Dehydrogenase Family (ALDH1A3) Validation screen (AID 2061312). Also: % is scaled to controls: 0 for no effect and ±100 for the full control effect; nearly all actives have a fitted effect of over 45% in size.
The target in assay [5] is Aldehyde dehydrogenase, mitochondrial (Homo sapiens) (UniProt P05091). As to the kind of experiment: qHTS for Inhibitors of the Aldehyde Dehydrogenase Family (ALDH2) Confirmatory screens (AID 2061303; active = well fitted inhibition curve with a large enough effect; title and protocol of this record describe different tests; also: % is scaled to controls: 0 for no effect and ±100 for the full control effect; nearly all actives have a fitted effect of over 45% in size).
Assay [6] can be described thus: qHTS for Inhibitors of the Aldehyde Dehydrogenase Family (ALDH1A2, ALDH1A3, ALDH2, ALDH3A1) (AID 2061307). Also: nearly all actives have a fitted effect of over 50% in size. As to Potency: test system not described further here; potency is read from the fitted curve at half-maximal effect.
Assay [7] has as its target Aldehyde dehydrogenase 1A1 (Homo sapiens) (UniProt P00352). As to the kind of experiment: qHTS for Inhibitors of the Aldehyde Dehydrogenase Family (ALDH1A1) Confirmatory screens (AID 2061316). Also: nearly all actives have a fitted effect of over 65% in size. Also: potency is read from the fitted curve at half-maximal effect.
The target of assay [8] is Retinaldehyde dehydrogenase 3 (Homo sapiens) (UniProt P47895). As to the kind of experiment: qHTS for Inhibitors of the Aldehyde Dehydrogenase Family (ALDH1A3) Confirmatory screens (AID 2061311). Also: nearly all actives have a fitted effect of over 60% in size. Also: potency is read from the fitted curve at half-maximal effect.
The nature of assay [9]: BET inhibitor-based combinations targeting novel dependencies in MECOM-rearranged (r) AML: SET-2 cell line (AID 2202231).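 Also: plate controls were DMSO treated cells for no effect and wells without cells for full effect; nearly all actives have a fitted effect of over 35% in size.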 The settings on record: SET-2 AML cells viability, CellTiter-Glo luminescence, 48 h; viability: active compounds read low, series mostly up to about 46 µM. In outline: (§1)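 AML cell lines seeded at 500 cells/well, treated with 11-point dose curves for 48 h. Viability by CellTiter-Glo luminescence, normalised to DMSO and empty wells; activity expressed as AUC and per-cell-line Z-transformed AUC.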

The nature of assay [10]: BET inhibitor-based combinations targeting novel dependencies in MECOM-rearranged (r) AML: UCSD-AML1 cell line (AID 2202235). Also: nearly all actives have a fitted effect of over 40% in size. Also: potency is read from the fitted curve at half-maximal effect. A digest of the protocol:
(§2)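 Cells at 500/well were exposed for 48 hr to MIPE v5.0 drugs as 11-point dose curves. Viability was read by CellTiter-Glo luminescence and normalized to DMSO and empty-well controls. Activity was expressed as AUC and per-cell-line Z-AUC.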

A short description of assay [11]: BET inhibitor-based combinations targeting novel dependencies in MECOM-rearranged (r) AML: AML-191 cell line (AID 2202236;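 also: plate controls were vehicle wells for no effect and wells without cells for full effect; nearly all actives have a fitted effect of over 35% in size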). In outline:
as §1

The nature of assay [12]: BET inhibitor-based combinations targeting novel dependencies in MECOM-rearranged (r) AML: AML-194 cell line (AID 2202237;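 also: plate controls were vehicle wells for no effect and wells without cells for full effect; nearly all actives have a fitted effect of over 40% in size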). A digest of the protocol:
as §1

The nature of assay [13]: BET inhibitor-based combinations targeting novel dependencies in MECOM-rearranged (r) AML: HNT-34 cell line (AID 2202234).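 Also: plate controls were vehicle wells for no effect and cell-free wells for full effect; nearly all actives have a fitted effect of over 35% in size.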 In outline:
as §2

The nature of assay [14]: BET inhibitor-based combinations targeting novel dependencies in MECOM-rearranged (r) AML: OCI-AML3 cell line (AID 2202232).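 Also: series mostly up to about 46 µM; plate controls were DMSO vehicle wells for no effect and wells without cells for full effect; nearly all actives have a fitted effect of over 35% in size.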 The settings on record: Potency: OCI-AML3 viability. In outline: as §1
The nature of assay [15]: BET inhibitor-based combinations targeting novel dependencies in MECOM-rearranged (r) AML: MV-4-11 cell line (AID 2202233).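 Also: plate controls were DMSO for no effect and blank wells for full effect; nearly all actives have a fitted effect of over 45% in size.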 In outline:
as §2

The structures appear in SMILES notation. Where “and” joins values, the source holds several entries; their conditions need not be identical. Equal values may be shown once. Inconclusive results are not listed. Values without a mark were called inactive. Calls of active or inactive are those of the source. Unless noted, calls follow the shape of the dose curve; as a rule, active = well fitted curve in the direction sought with a large enough effect; inconclusive = small, poorly fitted or top-dose-only effect, or another doubt; inactive = no such curve, though single readings can be large; an effect the other way counts as inactive or inconclusive.

Cellular tumor antigen p53 (Homo sapiens), sequence (P04637 whole entry, looked up): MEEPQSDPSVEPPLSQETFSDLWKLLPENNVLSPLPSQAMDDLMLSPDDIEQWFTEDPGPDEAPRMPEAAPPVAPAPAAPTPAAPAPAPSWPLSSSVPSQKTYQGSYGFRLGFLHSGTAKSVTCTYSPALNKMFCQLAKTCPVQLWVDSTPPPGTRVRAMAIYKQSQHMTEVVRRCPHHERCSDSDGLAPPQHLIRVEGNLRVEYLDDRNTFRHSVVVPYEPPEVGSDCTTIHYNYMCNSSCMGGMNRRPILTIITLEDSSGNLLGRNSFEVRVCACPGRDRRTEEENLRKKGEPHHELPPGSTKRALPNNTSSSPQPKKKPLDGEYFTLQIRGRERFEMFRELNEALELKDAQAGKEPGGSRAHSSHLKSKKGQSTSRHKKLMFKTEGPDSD

Take `c1ccc2sc(C3(N4CCCCC4)CCCCC3)cc2c1`: the activation in [1] was 14.7%. Also, the Potency result in assay [2], in [3] and in [4] was “inactive” throughout.

As to `NC(=O)COc1c(F)cc(SCCNS(=O)(=O)c2ccccc2)cc1F`, the activation in [1] is -8.4%. Moreover, the Potency result in [2], in assay [3], in assay [5] and in [4] was “inactive” in each case. Moreover, the figures for the Potency in [6] and in assay [7] were 11.3 µM (active) and 14.2 µM (active), respectively.

For `CC(=O)[C@H]1CCC2C3CC[C@H]4C[C@H](O)CC[C@]4(C)C3CC[C@@]21C` (some centres not stated), in [1], the activation was -16.4%. The Potency entry in [2], in assay [3] and in assay [4] was “inactive” throughout.

Take `C[C@@H](N)Cc1cnc[nH]1`: the activation in [1] was 5.3%. The Potency entry in assay [2], in assay [3] and in assay [4] was “inactive” in each case.

With `NCCc1c[nH]c2ccc(O)cc12`, the activation in assay [1] is -1.52%. The Potency entry in assay [2] and in assay [3] was “inactive” each time.

Take `NC(=O)c1cc(N2CC2)c([N+](=O)[O-])cc1[N+](=O)[O-]`: the activation in assay [1] is -14.9%. For the same molecule, the Potency entry in [2], in assay [3] and in assay [4] was “inactive” throughout.

As to `CCCN1CCC[C@@H]2Cc3nc(N)ncc3C[C@H]21`, the activation in [1] is -29.3% and -27.1%. In addition, the Potency result in assay [2], in assay [3], in [5] and in assay [6] was “inactive” in each case.

Take `COc1ccc2[nH]cc(CCN)c2c1`: the activation in [1] is -19.1%. In addition, the Potency result in assay [2], in assay [3] and in [4] was “inactive” throughout.

For the molecule `CCCN(CCC)[C@@H]1CCc2cccc(O)c2C1`, in assay [1], the activation was 20%. Further, the Potency result in assay [2], in assay [3] and in assay [4] was “inactive” throughout.

For the molecule `CC(CCc1ccccc1)NC(C)C(O)c1ccc(O)cc1` (configuration not stated), the activation in [1] is -7.34% and 8.98%. In addition, the Potency result in assay [2], in assay [3] and in assay [4] was “inactive” each time.

Consider `Cc1ncc(CNC(=O)N(CCCl)N=O)c(N)n1`, for which the activation in [1] is 6.21% and -40.8%. The Potency result in assay [2], in assay [5], in assay [6], in assay [8] and in assay [7] was “inactive” in each case.

As to `C[C@H](N)Cc1cccc(C(F)(F)F)c1`, in [1], the activation was -17%. Further, the Potency entry in assay [2], in assay [3] and in assay [4] was “inactive” throughout.

As for `CCCn1c(=O)c2[nH]c(C3CCCC3)nc2n(CCCOC(=O)c2ccc(S(=O)(=O)F)cc2)c1=O`, the activation in [1] is 11.3%. The Potency entry in [2], in assay [3] and in [4] was “inactive” throughout.

As for `CC(C)=CCOc1c2occc2cc2ccc(=O)oc12`, the activation in assay [1] is -10.9% and -24.3%. The Potency entry in [2], in [3] and in assay [4] was “inactive” each time.

On to `CC(=O)OCC1=C(C(=O)O)N2C(=O)[C@@H](NC(=O)CCC[C@@H](N)C(=O)O)[C@H]2SC1`, for which, in [1], the activation is 20.4%. For the same molecule, the Potency result in [2], in assay [3] and in [4] was “inactive” each time.

For `Cc1cccc(C)c1NC(=O)CN1CCCC1=O`, in assay [1], the activation was -17.7% and -15.1% and -5.58%. In addition, the Potency result in [2], in assay [3], in [4], in assay [10], in assay [11] and in assay [12] was “inactive” throughout. In addition, the viability (as a rule, a read-out of living cells in per cent, often relative to untreated cells) in assay [9] is 109%.

As for `COc1ccc2[nH]c3c(c2c1)CCNC3`, the activation in assay [1] is -23.5%. Besides, the Potency entry in [2], in assay [3] and in assay [4] was “inactive” in each case.

`COc1ccc(C(=O)N2CCCC2=O)cc1`: the activation in assay [1] is 27.7% and -18.6% and -9.06%. The Potency result in [2], in assay [3], in assay [4], in [13] and in assay [10] was “inactive” throughout. The viability in assay [9] was 119%.

In the case of `CC12NC(Cc3ccccc31)c1ccccc12` (configuration not stated), the activation in assay [1] is 6.02%. In addition, the Potency entry in assay [2], in assay [3] and in assay [4] was “inactive” throughout.

Turning to `O=[N+]([O-])c1cc(O)c(O)c([N+](=O)[O-])c1`, in [1], the activation is -0.323%. The Potency result in assay [2] and in [6] was “inactive” throughout. The Potency in assay [8] is 10.1 µM (active).

For the molecule `Cc1nccc2c1[nH]c1ccccc12`, the activation in assay [1] was -18.9%. Also, the Potency result in [2], in assay [3] and in assay [4] was “inactive” in each case.

On to `NCC1(CC(=O)O)CCCCC1`, for which the activation in assay [1] is -0.945% and -3.35% and 5.99%. Also, the Potency entry in [2], in assay [3], in [4] and in assay [10] was “inactive” throughout.

On to `NC(CCCCCP(=O)(O)O)C(=O)O` (configuration not stated), for which the activation in assay [1] was -10.2%. The Potency entry in assay [2], in [3] and in assay [4] was “inactive” throughout.

For `CC(=O)c1c(O)c(C)c(O)c(Cc2c(O)c3c(c(C(=O)/C=C/c4ccccc4)c2O)OC(C)(C)C=C3)c1O`, the activation in [1] is -54.1%. In addition, the Potency entry in [2], in assay [14], in [15] and in assay [12] was “inactive” each time. Also, the Potency was 8.91 µM (active) in [3] and 4.17 µM (active) in [10].

Consider `CC(C)(O)[C@@H]1C2OC(=O)[C@@H]1[C@]1(O)C[C@H]3O[C@]34C(=O)O[C@H]2[C@]14C` (tested in a mixture with another compound), for which the activation in [1] is 10.1%. In addition, the Potency result in assay [2], in assay [3] and in [4] was “inactive” each time.

In the case of `CCCN(CCC)[C@@H]1CCc2ccc(O)cc2C1`, the activation in assay [1] was -24.8%. In addition, the Potency entry in [2], in assay [3] and in assay [4] was “inactive” each time.

As to `CS(=N)(=O)CC[C@H](N)C(=O)O` (some centres not stated), in assay [1], the activation was -13.1%. In addition, the Potency entry in assay [2], in [3] and in assay [4] was “inactive” throughout.

On to `C=CCN1C[C@@H](C)N([C@H](c2ccc(C(=O)N(CC)CC)cc2)c2cccc(OC)c2)C[C@@H]1C`, for which the activation in assay [1] is -25.3%. Moreover, the Potency result in assay [2], in assay [3] and in assay [4] was “inactive” in each case.

As to `c1ccc2c(c1)OCC(C1=NCCN1)O2` (configuration not stated), in assay [1], the activation is -26.9%. Moreover, the Potency in [2] was 30.1 µM (active). The Potency entry in assay [3] and in [4] was “inactive” each time.
